AC50 and outcome data for 37 compounds are collected here from PubChem BioAssay (EPA / NIEHS).

Values joined by “and” are separate entries in the source; they are usually repeats but may differ in a detail not shown here. Identical values can stand only once. Inconclusive results are not listed. Where a structure was tested more than once in an assay, its records may differ in their call. Active and inactive are the calls of the source. The calls were made as follows: active = hit-call score of the fitted dose curve at least 0.9, where 1 is the maximum; inconclusive = response in the unintended direction; inactive = score below 0.9.

The target in assay [1] is chimpanzee Androgen Receptor (AR), AR (gene 747460) (UniProt O97775). The experiment in a line: NVS_NR_cAR: NovaScreen (NVS) Nuclear Receptor Binding Assay for chimpanzee Androgen Receptor (AR) (AID 2283346).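 Also: a loss of bound radioligand signal versus DMSO counts as binding.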 The gist of the method: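 Radioligand binding to chimpanzee AR expressed in Sf9/Sf21 cells, cell-free, measured 72 h after dosing by lysate-based scintillation counting. Loss of signal vs DMSO; initial duplicate screen at 25 uM, actives retested in concentration series.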

Assay [2] has as its target Estrogen receptor (Homo sapiens) (UniProt P03372). Kind of assay: NVS_NR_hER: NovaScreen (NVS) Nuclear Receptor Binding Assay for human Estrogen Receptor (ER) (AID 2283348). A digest of the protocol: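 MCF7-derived receptor extract, radiolabelled ligand, competitive displacement. Read: scintillation counts at 18 h. DMSO = negative control/baseline. Primary 25 uM duplicate; follow-up concentration–response.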

The target is the same in assay [3]. The experiment in a line: OT_ER_ERaERa_1440: Odyssey Thera (OT) 24-hour HEK293T Protein-Complementation Assay for Estrogen Receptor-alpha/-alpha Homodimer (AID 2283349).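 Also: hits raise fluorescence above DMSO for agonists and antagonists alike.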 A digest of the protocol:
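Cells (HEK293T) carrying the fragment-tagged ERα LBD (aa 310-547) pair are treated with chemical for 24 hours. Nuclear and/or cytoplasmic fluorescence is then quantified on a laser scanning cytometer. Activity is scored as signal gain against DMSO.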

Assay [4] shares this target. Kind of assay: OT_ER_ERaERa_0480: Odyssey Thera (OT) 8-hour HEK293T Protein-Complementation Assay for Estrogen Receptor-alpha/-alpha Homodimer (AID 2283351).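 Also: rise in fluorescence from reassembled reporter fragments on ERα LBD homodimer in nucleus or whole cell.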 A digest of the protocol: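 Cells were treated for 8 hours, then imaged on a laser scanning plate cytometer. Complementation of reporter fragments fused to the human ERα ligand-binding domain (residues 310-547) in HEK293T gave fluorescence, and gain of signal over vehicle was fitted.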

Assay [5] concerns the target Estrogen receptor (Homo sapiens) + Estrogen receptor beta (Homo sapiens) (UniProt P03372+Q92731). The experiment in a line: OT_ER_ERaERb_0480: Odyssey Thera (OT) 8-hour HEK293T Protein-Complementation Assay for Estrogen Receptor-alpha/-beta Heterodimer (AID 2283352). A digest of the protocol: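 Human HEK293T cells were treated for 8 hours and receptor heterodimerisation was detected through reconstitution of a fluorescent reporter split between ER-alpha and ER-beta ligand-binding domains. Activity was analysed as gain of signal against DMSO.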

Assay [6] addresses Androgen Receptor/SRC-1 Co-activator, AR (gene 367) (UniProt P10275). Kind of assay: OT_AR_ARSRC1_0960: Odyssey Thera (OT) 16-hour HEK293T Protein-Complementation Assay for Androgen Receptor/SRC-1 Co-activator (AID 2283353).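 Also: actives raise the signal above DMSO so potency reflects increased AR and SRC-1 complex.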 The gist of the method: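 Stable HEK293T line carries AR and SRC-1 each linked to a Venus fragment; chemicals are applied for 16 h, cells imaged at two wavelengths, and the 488 nm nucleus/cytoplasm ratio is taken as the signal, rising relative to DMSO.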

The target is the same in assay [7]. Kind of assay: OT_AR_ARSRC1_0480: Odyssey Thera (OT) 8-hour HEK293T Protein-Complementation Assay for Androgen Receptor/SRC-1 Co-activator (AID 2283354).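 Also: hits raise the complementation signal above DMSO so AC50 marks enhancers.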 The gist of the method:
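Split-Venus PCA, stable HEK293T, AR/SRC-1 fusions; 8 h exposure. Readout: 488nm N/C fluorescence ratio, ≥400 cells/image; fitted upward vs DMSO baseline.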

Assay [8] deals with Bile acid receptor (Homo sapiens) (UniProt Q96RI1). Kind of assay: NVS_NR_hFXR_Agonist: NovaScreen (NVS) Nuclear Receptor Binding Assay for human Farnesoid X Receptor Agonism (FXR) (AID 2283347). As to the method: NVS_NR_hFXR_Agonist is a biochemical, single-readout assay that uses extracted gene-proteins in a cell-free assay. Measurements were taken 1 hour after chemical dosing in a 384-well plate.NVS_NR_hFXR_Agonist is one of one assay component(s) measured or calculated from the NVS_NR_hFXR_Agonist assay. It is designed to make measurements of fluorescent resonance energy transfer, a form of binding reporter, as detected with fluorescent resonance energy transfer signals by Time-Resolved Fluorescence Resonance Energy Transfer (TR-FRET) technology.Data from the assay component NVS_NR_hFXR_Agonist was analyzed into 1 assay endpoint. This assay endpoint, NVS_NR_hFXR_Agonist, was analyzed in the positive analysis fitting direction relative to DMSO as the negative control and baseline of activity. Using a type of binding reporter, gain-of-signal activity can be used to understand changes in the binding as they relate to the gene NR1H4. Furthermore, this assay endpoint can be referred to as a primary readout, because the performed assay has only produced 1 assay endpoint. To generalize the intended target to other relatable targets, this assay endpoint is annotated to the nuclear receptor intended target family, where the subfamily is non-steroidal. […]

Assay [9] concerns the target human Constitutive Androstane Receptor (CAR), NR1I3 (gene 9970) (UniProt Q14994). Kind of assay: NVS_NR_hCAR_Antagonist: NovaScreen (NVS) Nuclear Receptor Binding Assay for human Constitutive Androstane Receptor Antagonism (CAR) (AID 2283344). The gist of the method:
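Single 25 uM duplicate primary screen, with concentration-series follow-up on actives. Cell-free binding format run in antagonist mode, TR-FRET signal taken 1 h post-dose; activity is signal loss relative to DMSO.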

The target of assay [10] is rat Mineralocorticoid Receptor (MR), Nr3c2 (gene 25672) (UniProt P22199). The experiment in a line: NVS_NR_rMR: NovaScreen (NVS) Nuclear Receptor Binding Assay for rat Mineralocorticoid Receptor (MR) (AID 2283355). A digest of the protocol: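 Radioligand displacement, scintillation readout; tissue source adrenalectomized rat brain supernatant. Read 24 h post-dose. Screened in duplicate at 25 uM, DMSO negative control, controls on every plate; actives re-run in concentration series.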
Sequence of rat Mineralocorticoid Receptor (MR), Nr3c2 (gene 25672) (P22199 whole entry, looked up): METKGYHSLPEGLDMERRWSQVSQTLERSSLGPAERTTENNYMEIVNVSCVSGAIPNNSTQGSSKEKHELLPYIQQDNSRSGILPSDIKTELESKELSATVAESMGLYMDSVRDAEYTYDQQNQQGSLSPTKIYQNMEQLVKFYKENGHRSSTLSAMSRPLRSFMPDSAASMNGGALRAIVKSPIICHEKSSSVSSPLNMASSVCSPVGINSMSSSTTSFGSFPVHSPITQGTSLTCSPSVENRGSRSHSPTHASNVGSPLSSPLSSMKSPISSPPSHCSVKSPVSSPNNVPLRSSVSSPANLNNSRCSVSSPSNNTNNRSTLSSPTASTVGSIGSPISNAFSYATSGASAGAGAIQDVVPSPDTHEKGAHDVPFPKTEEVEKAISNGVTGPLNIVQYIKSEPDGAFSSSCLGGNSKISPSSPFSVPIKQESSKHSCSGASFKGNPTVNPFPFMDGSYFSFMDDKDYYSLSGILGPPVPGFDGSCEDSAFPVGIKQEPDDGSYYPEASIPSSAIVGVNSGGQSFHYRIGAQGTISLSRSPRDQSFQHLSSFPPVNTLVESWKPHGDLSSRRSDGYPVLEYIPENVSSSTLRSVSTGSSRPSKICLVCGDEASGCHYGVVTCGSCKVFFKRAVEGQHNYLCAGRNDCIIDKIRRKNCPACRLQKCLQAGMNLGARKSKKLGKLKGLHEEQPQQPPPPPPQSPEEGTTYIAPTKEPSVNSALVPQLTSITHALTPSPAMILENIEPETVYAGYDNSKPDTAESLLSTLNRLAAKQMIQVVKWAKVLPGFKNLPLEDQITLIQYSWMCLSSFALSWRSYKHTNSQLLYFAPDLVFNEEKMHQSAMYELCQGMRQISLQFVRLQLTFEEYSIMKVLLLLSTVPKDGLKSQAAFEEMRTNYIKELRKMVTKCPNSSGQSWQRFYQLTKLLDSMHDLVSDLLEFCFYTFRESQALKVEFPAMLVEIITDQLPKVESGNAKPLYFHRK

Sequence of Estrogen receptor (Homo sapiens) (P03372 whole entry, looked up): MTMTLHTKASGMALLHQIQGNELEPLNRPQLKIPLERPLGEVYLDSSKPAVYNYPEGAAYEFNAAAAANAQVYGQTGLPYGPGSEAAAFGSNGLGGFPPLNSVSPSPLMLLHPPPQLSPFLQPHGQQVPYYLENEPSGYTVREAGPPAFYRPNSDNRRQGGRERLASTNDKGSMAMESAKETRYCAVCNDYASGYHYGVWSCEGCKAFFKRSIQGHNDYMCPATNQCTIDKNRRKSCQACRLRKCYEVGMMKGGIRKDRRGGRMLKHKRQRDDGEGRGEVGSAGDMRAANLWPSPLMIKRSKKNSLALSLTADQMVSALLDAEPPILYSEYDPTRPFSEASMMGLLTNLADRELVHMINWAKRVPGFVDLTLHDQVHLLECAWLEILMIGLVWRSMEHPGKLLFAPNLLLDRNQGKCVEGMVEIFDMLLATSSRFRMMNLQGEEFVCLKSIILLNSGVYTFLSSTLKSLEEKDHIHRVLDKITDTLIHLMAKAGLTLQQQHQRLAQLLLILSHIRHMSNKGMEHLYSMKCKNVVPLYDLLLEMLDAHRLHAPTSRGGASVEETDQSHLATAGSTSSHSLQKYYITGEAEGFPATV
Sequence of Estrogen receptor (Homo sapiens) + Estrogen receptor beta (Homo sapiens) (P03372 whole entry, looked up, the tested form may be a part): as the sequence (P03372 whole entry, looked up) above
Sequence of Estrogen receptor (Homo sapiens) + Estrogen receptor beta (Homo sapiens) (Q92731 whole entry, looked up, the tested form may be a part): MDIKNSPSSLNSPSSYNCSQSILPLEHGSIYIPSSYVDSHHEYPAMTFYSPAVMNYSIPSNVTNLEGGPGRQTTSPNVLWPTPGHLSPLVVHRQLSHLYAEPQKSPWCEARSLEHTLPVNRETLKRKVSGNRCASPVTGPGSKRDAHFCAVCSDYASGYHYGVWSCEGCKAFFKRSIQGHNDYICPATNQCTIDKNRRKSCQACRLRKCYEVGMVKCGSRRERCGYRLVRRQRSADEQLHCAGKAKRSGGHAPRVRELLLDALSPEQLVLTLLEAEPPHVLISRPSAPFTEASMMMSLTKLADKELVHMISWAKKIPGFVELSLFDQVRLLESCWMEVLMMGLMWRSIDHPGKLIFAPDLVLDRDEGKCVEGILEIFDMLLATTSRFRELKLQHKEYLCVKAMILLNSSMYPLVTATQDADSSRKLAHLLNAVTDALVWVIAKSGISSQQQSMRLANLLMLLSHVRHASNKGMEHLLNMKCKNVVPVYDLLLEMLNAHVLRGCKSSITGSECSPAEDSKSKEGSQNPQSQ
Sequence of chimpanzee Androgen Receptor (AR), AR (gene 747460) (O97775 whole entry, looked up): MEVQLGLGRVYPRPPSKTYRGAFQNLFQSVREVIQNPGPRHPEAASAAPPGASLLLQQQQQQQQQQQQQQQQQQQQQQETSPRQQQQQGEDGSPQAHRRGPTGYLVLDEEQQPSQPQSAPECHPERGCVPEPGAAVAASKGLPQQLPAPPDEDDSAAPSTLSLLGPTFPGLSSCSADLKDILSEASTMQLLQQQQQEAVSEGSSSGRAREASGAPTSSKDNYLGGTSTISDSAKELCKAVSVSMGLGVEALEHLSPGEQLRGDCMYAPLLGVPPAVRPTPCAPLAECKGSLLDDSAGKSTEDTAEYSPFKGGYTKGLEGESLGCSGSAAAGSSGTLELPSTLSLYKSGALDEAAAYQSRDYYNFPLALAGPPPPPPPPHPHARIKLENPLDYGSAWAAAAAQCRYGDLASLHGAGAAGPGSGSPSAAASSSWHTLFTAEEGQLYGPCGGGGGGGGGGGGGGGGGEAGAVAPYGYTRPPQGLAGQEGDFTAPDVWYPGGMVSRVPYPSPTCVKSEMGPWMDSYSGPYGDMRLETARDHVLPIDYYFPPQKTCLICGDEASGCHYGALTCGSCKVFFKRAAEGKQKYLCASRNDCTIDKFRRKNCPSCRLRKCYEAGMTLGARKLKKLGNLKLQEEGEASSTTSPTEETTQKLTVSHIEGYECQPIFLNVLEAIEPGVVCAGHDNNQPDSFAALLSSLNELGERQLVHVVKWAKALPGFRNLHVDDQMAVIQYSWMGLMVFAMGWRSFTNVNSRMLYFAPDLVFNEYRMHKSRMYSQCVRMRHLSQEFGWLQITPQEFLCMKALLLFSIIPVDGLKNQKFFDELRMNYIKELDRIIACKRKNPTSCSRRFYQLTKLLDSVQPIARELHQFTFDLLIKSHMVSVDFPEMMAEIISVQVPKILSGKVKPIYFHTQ
Sequence of Androgen Receptor/SRC-1 Co-activator, AR (gene 367) (P10275 whole entry, looked up, the tested form may be a part): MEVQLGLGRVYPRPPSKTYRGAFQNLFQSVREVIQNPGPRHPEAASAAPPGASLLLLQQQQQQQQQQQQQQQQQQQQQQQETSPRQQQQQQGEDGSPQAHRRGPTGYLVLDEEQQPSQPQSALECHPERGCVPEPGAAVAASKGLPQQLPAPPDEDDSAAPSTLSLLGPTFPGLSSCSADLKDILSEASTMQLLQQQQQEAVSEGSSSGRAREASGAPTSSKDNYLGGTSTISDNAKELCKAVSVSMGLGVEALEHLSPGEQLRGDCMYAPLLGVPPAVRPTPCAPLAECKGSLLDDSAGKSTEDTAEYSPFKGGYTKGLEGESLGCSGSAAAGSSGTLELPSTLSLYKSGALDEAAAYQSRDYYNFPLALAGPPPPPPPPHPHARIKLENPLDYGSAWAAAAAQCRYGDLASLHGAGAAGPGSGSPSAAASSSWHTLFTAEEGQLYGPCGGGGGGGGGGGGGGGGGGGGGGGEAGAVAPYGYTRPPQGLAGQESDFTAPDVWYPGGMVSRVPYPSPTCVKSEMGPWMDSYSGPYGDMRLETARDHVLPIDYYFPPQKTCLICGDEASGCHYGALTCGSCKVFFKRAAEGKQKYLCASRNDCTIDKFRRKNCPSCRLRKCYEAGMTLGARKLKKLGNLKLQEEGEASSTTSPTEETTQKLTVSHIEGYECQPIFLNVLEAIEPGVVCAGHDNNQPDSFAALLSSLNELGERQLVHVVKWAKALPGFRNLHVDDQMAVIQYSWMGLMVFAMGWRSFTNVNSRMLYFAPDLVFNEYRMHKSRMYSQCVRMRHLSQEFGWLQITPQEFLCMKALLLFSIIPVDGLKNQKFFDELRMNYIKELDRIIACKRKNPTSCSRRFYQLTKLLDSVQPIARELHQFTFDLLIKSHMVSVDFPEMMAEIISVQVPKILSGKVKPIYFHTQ
Sequence of Bile acid receptor (Homo sapiens) (Q96RI1 whole entry, looked up): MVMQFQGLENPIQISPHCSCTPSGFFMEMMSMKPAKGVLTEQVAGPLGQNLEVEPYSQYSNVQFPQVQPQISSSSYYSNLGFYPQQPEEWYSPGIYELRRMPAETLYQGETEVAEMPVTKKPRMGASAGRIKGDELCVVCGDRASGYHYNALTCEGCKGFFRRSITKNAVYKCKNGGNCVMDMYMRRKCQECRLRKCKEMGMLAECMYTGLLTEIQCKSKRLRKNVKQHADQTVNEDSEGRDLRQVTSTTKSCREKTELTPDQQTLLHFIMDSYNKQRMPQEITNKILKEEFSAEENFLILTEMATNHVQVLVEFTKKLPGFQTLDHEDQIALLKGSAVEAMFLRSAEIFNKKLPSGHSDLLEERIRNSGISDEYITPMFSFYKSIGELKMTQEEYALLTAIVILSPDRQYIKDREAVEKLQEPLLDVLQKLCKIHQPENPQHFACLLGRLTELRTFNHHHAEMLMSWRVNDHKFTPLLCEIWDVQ
Sequence of human Constitutive Androstane Receptor (CAR), NR1I3 (gene 9970) (Q14994 whole entry, looked up): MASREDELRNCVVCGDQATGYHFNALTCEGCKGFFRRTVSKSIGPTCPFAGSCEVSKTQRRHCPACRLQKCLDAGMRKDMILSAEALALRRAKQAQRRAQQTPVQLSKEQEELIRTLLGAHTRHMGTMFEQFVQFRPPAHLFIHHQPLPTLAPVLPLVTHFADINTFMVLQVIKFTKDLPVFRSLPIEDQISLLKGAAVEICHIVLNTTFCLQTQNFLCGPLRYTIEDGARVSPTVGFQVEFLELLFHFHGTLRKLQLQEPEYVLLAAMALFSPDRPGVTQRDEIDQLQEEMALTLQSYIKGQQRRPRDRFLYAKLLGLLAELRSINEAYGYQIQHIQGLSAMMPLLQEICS

`CC(C)C1CCC(Cc2ccc(Cl)cc2)C1(O)Cn1cncn1` (stereo not given): the half-maximal activity concentration (AC50) (commonly the concentration at which the activity in the assay is half-maximal) in assay [1] is 10.3 µM (active). For the same compound, the result in assay [2], in assay [3] and in [4] was inactive.
In the case of `CCC[CH2][Sn]([CH2]CCC)([CH2]CCC)[O]C(=O)c1ccccc1`, the concentration at half-maximal activity (AC50) was 9.94 µM (active) in assay [1] and 2.94 µM (active) in assay [2]. Further, in [3], the outcome was inactive.
Consider `C[C@@H]1C[C@@H]([C@H](O)CC2CC(=O)NC(=O)C2)C(=O)[C@@H](C)C1`, for which the compound was called inactive in assay [1].
As for `CC(C)(c1ccc(OCC2CO2)cc1)c1ccc(OCC2CO2)cc1` (stereo not given), the compound was called inactive in [1], in assay [3], in assay [5] and in [7]. Moreover, the AC50 in [2] is 14.2 µM (active); in assay [6], 79.1 µM (active).
For the compound `COP(=S)(OC)Oc1ccc(Sc2ccc(OP(=S)(OC)OC)cc2)cc1`, the call in assay [1], in assay [3], in assay [5], in assay [6] and in assay [7] was inactive. Further, the AC50 in assay [2] was 1.73 µM (active).
Take `COc1cc(OC)nc(NC(=O)NS(=O)(=O)c2ncccc2C(=O)N(C)C)n1`: the result in [1], in [3], in assay [4] and in assay [5] was inactive.
For the compound `CCC[CH2][Sn]([Cl])([Cl])[Cl]`, the AC50 in assay [1] is 25 µM (active). In addition, the call in assay [3] was inactive.
Turning to `Cc1ccccc1C(=O)Nc1cccc(OC(C)C)c1`, the outcome in assay [1], in assay [3], in assay [4], in [5], in assay [6] and in assay [7] was inactive.
For the compound `CC(=O)[O][Hg][c]1ccccc1`, the concentration at half-maximal activity (AC50) in [1] was 29.1 µM (active); in [6] it was 1.86 µM (active); in [7] it was 3.4 µM (active). Besides, the outcome in assay [2] and in [3] was inactive.
As for `C[C@]12CC[C@H](O)CC1=CC[C@@H]1[C@@H]2CC[C@]2(C)C(=O)CC[C@@H]12`, the half-maximal activity concentration (AC50) in [1] was 1.88 µM (active).
Regarding `O=C1C2(Cl)C3(Cl)C4(Cl)C(Cl)(Cl)C5(Cl)C3(Cl)C1(Cl)C5(Cl)C24Cl` (stereo not given), the compound was classed as inactive in assay [1] and in [8]. Further, the AC50 in assay [6] was 19.2 µM (active) and 46.6 µM (active) and 26 µM (active); in assay [7], 28.5 µM (active) and 76.6 µM (active) and 31.5 µM (active).
Consider `Fc1ccc(C2(Cn3cncn3)OC2c2ccccc2Cl)cc1` (stereo not given), for which the compound was called inactive in assay [1] and in [2]. Besides, the AC50 is 39.5 µM (active) in assay [3], 23.7 µM (active) in [4] and 12.7 µM (active) in [5].
Consider `CNC(=O)O/N=C/C(C)(C)S(C)=O` (stereo not given), for which the outcome in assay [1], in assay [3], in assay [4] and in [5] was inactive.
Take `CC12CC1(C)C(=O)N(c1cc(Cl)cc(Cl)c1)C2=O` (stereo not given): the compound was called inactive in assay [1], in assay [6] and in [7].
In the case of `CCOC(=O)Nc1cccc(OC(=O)Nc2ccccc2)c1`, the outcome in assay [1], in assay [3] and in assay [4] was inactive.
As to `Cc1ccc(N)cc1Cl`, the compound was classed as inactive in assay [1], in assay [3], in [4] and in [5].
On to `CCN(CC)C(=O)Cl`, for which, in assay [1], the AC50 is 2.82 µM (active).
In the case of `CCN1CCC2(CC1)COc1cc3c(cc12)N(C(=O)c1ccc(-c2ccc(-c4nnc(C)o4)cc2C)cc1)CC3`, the AC50 is 16.8 µM (active) in [1], 7.04 µM (active) in assay [6] and 11.7 µM (active) in assay [7]. Moreover, the compound was called inactive in [3].
On to `CC1(C)CCC(Cc2ccc(Cl)cc2)C1(O)Cn1cncn1` (stereo not given), for which the AC50 in [1] was 6.82 µM (active). The compound was called inactive in [2], in assay [3] and in assay [4].
As to `Oc1ccc(-c2ccccc2)cc1`, in assay [1], the AC50 was 4.83 µM (active) and the outcome was inactive.
For the compound `Cc1ccccc1N`, the compound was classed as inactive in [9].
As for `CCCCCCCCCl`, the call in assay [1] was inactive.
For `C=C(C)C(=O)[O][Sn]([CH2]CCC)([CH2]CCC)[CH2]CCC`, the AC50 in assay [1] was 12.1 µM (active). The compound was called inactive in assay [2], in assay [3] and in assay [5].
As for `Cl/C=C\C[N+]12CN3CN(CN(C3)C1)C2`, the AC50 in assay [1] was 1.43 µM (active); in [6] it was 76.6 µM (active); in [7] it was 91.5 µM (active). Further, in [3], the outcome was inactive.
For `Clc1ccc(COC(Cn2ccnc2)c2ccc(Cl)cc2Cl)cc1` (stereo not given), the AC50 in assay [1] is 9.28 µM (active). Moreover, the compound was called inactive in assay [3] and in assay [4].
On to `CCNc1nc(NC(C)(C)C)nc(SC)n1`, for which the outcome in assay [1] was inactive.
On the same count and under the same terms, in the case of `N#CCCO` it was “inactive”.
For `Clc1ccc(C2(Cn3cncn3)CC(Br)CO2)c(Cl)c1` (stereo not given), the half-maximal activity concentration (AC50) in [1] is 7.36 µM (active). The compound was called inactive in assay [2], in [3], in assay [4] and in assay [5].
As to `O=C(OC1CCCCC1)c1ccccc1C(=O)OC1CCCCC1`, the call in assay [1], in [2] and in assay [10] was inactive. Besides, the results for the AC50 in assay [3] and in assay [4] were 23.9 µM (active) and 35 µM (active), respectively.
As to `C[C@H]1CCCC(=O)CCC/C=C/c2cc(O)cc(O)c2C(=O)O1`, the AC50 in [2] was 0.00245 µM (active); in assay [3], 0.46 µM (active); in assay [5], 0.0558 µM (active). Also, the result in assay [6] and in [7] was inactive.
In the case of `CC(C)(c1ccccc1)c1ccc(O)c(C(C)(C)c2ccccc2)c1`, the call in assay [2], in assay [3] and in [5] was inactive.
With `O=C/C=C/c1ccccc1`, the call in [3] was inactive.
On to `CC(C)c1ccc(CO)cc1`, for which the compound was called inactive in [2].
For `ClC(Cl)=C(Cl)C(Cl)=C(Cl)Cl`, the compound was classed as inactive in assay [3].
Regarding `ClC1=C(Cl)[C@]2(Cl)[C@H]3[C@H]([C@H]4C=C[C@H]3C4)[C@@]1(Cl)C2(Cl)Cl`, the compound was classed as inactive in [2].
Turning to `CCOP(=S)(OCC)SCSP(=S)(OCC)OCC`, the result in assay [2] and in assay [3] was inactive. Besides, the half-maximal activity concentration (AC50) in assay [5] is 10.7 µM (active).
As for `NNC(=S)NN`, the compound was called inactive in assay [2], in assay [3] and in assay [4].
